This passage reports Potency and max activation results from PubChem BioAssay (Tox21).

Experiment [1] in a line: Caspase-3/7 induction in CHO-K1 cells by small molecules, qHTS assay (AID 1346980). Further: nearly all actives have a fitted effect of over 15% in size. Further: potency means the concentration at half of the fitted maximal effect. An outline of the steps:
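Wild-type CHO-K1 cells exposed to compounds for 17hr at 37 C, 5% CO2. Caspase-3/7 activity then measured by Caspase-Glo 3/7 luminescence after 30min at room temperature.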

The nature of experiment [2]: Caspase-3/7 induction in HepG2 cells by small molecules, qHTS cell viability counter screen (AID 1346981). Further: nearly all actives have a fitted effect of over 30% in size. Further: potency means the concentration at half of the fitted maximal effect. The procedure, abridged: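 In this quantitative HTS counter screen, compounds delivered in DMSO were left on unmodified HepG2 cells for 16 hr at 37 C. Viability was then determined fluorometrically with CellTiter-Fluor, in parallel with caspase-3/7 induction in the same wells.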

Experiment [3] has as its target Nuclear receptor subfamily 1 group I member 2 (Homo sapiens) (UniProt O75469). Description: Human pregnane X receptor (PXR) small molecule agonists, qHTS assay (AID 1346982). Further: nearly all actives have a fitted effect of over 35% in size. Further: potency means the concentration at half of the fitted maximal effect. An outline of the steps:
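Reporter HepG2 cells expressing PXR-Luc are cultured in charcoal-stripped FBS (5%), treated with compounds for 24 hr at 37 C, and assayed by ONE-Glo luminescence after 30 min at room temperature.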

Experiment [4] addresses Cytochrome P450 2C19 (Homo sapiens) (UniProt P33261). In words: Cytochrome P450 Family 2 Subfamily C Member 19 (CYP2C19) small molecule antagonists: luciferase reporter qHTS assay (AID 1671197). Further: nearly all actives have a fitted effect of over 65% in size. Further: potency means the concentration at half of the fitted maximal effect. An outline of the steps: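 Light output is proportional to CYP2C19 activity: proluciferin substrate is converted to luciferin, then detected by a luciferin detection reagent that also stops the 1 h, 37C NADPH-driven reaction. Ketoconazole serves as positive control.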

For experiment [5], the target named is Cytochrome P450 2C9 (Homo sapiens) (UniProt P11712). Description: Cytochrome P450 Family 2 Subfamily C Member 9 (CYP2C9) small molecule antagonists: luciferase reporter qHTS assay (AID 1671198). Further: nearly all actives have a fitted effect of over 50% in size. Further: potency means the concentration at half of the fitted maximal effect. The procedure, abridged:
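P450-Glo proluciferin substrate with CYP2C9 enzyme; 10 min RT preincubation, then NADPH regeneration 1 h at 37C; luciferin detection reagent 20 min RT, luminescence in relative luminescence units.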

For experiment [6], the target named is Cytochrome P450 1A2 (Homo sapiens) (UniProt P05177). In words: Cytochrome P450 Family 1 Subfamily A Member 2 (CYP1A2) small molecule antagonists: luciferase reporter qHTS assay (AID 1671199). Further: nearly all actives have a fitted effect of over 50% in size. Further: potency means the concentration at half of the fitted maximal effect. An outline of the steps:
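Steps: enzyme-substrate mix dispensed; test compounds and furafylline control pinned in; 10 min room temperature; NADPH regeneration solution added, 1 h; reaction stopped with luciferin detection reagent; luminescence read after 20 min.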

For experiment [7], the target named is Nuclear receptor subfamily 1 group I member 2 (Rattus norvegicus) (UniProt Q9R1A7). Description: Rat pregnane X receptor (rPXR) activation by small molecules, qHTS assay (AID 1346983). Further: nearly all actives have a fitted effect of over 20% in size. The conditions noted are these: rPXR luciferase reporter cells, One-Glo luminescence, 24 h; max activation: hits give high values. An outline of the steps:
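Cell-based rPXR activation assay: rPXR cells, 2,000 per well, rested 5hr at 37 C, then exposed to compounds in DMSO for 24 hr at 37 C. Luciferase activity read by One-Glo luminescence after 30 min at room temperature.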

In experiment [8] the target is Nuclear receptor subfamily 1 group I member 2 (Homo sapiens) (UniProt O75469). In words: CYP3A4 induction through human pregnane X receptor (PXR) by small molecules, qHTS assay (AID 1346984). Further: nearly all actives have a fitted effect of over 40% in size. Further: potency means the concentration at half of the fitted maximal effect. The procedure, abridged: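 Induction measured in HepG2-based DPX-2 cells co-expressing human PXR and a CYP3A4 promoter-driven luciferase. After a 24-hour compound exposure, cells received CYP3A4 luciferin substrate at 3uM final for 3 hours, and light output was then recorded.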

In experiment [9] the target is Cytochrome P450 2D6 (Homo sapiens) (UniProt P10635). Description: Cytochrome P450 Family 2 Subfamily D Member 6 (CYP2D6) small molecule antagonists: luciferase reporter qHTS assay (AID 1671196). Further: nearly all actives have a fitted effect of over 50% in size. Further: potency means the concentration at half of the fitted maximal effect. An outline of the steps:
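Test chemicals meet CYP2D6 plus proluciferin substrate (10 min, RT); NADPH regenerating solution then drives turnover for 1 h. Detection reagent halts the reaction; luminescence measured after 20 min.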

For experiment [10], the target named is Nuclear receptor subfamily 1 group I member 2 (Homo sapiens) (UniProt O75469). Description: Human pregnane X receptor (PXR) activation by small molecules, qHTS assay (AID 1346985). Further: nearly all actives have a fitted effect of over 40% in size. The procedure, abridged: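 DPX-2 cells (HepG2 co-transfected with a PXR response element and a CYP3A4-promoter luciferase construct) were seeded at 2,000 per well, rested 5 hr at 37C, then exposed to DMSO-dissolved compounds for 24 hr. Activation was read as luciferase luminescence.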

A number with no mark means an inactive call. Results filed as inconclusive are left out. Activity calls are given as the source filed them. The call rests on the fitted dose curve; in most records, active means well fitted curve in the direction sought with a large enough effect in the repeat runs; inconclusive means weak or mixed curves; inactive means no such curve, though single readings can be large; an effect the other way counts as inactive or inconclusive.
On the % scale 0 is the no-effect control and ±100 the full control effect.

Cytochrome P450 2D6 (Homo sapiens), sequence (P10635 whole entry, looked up): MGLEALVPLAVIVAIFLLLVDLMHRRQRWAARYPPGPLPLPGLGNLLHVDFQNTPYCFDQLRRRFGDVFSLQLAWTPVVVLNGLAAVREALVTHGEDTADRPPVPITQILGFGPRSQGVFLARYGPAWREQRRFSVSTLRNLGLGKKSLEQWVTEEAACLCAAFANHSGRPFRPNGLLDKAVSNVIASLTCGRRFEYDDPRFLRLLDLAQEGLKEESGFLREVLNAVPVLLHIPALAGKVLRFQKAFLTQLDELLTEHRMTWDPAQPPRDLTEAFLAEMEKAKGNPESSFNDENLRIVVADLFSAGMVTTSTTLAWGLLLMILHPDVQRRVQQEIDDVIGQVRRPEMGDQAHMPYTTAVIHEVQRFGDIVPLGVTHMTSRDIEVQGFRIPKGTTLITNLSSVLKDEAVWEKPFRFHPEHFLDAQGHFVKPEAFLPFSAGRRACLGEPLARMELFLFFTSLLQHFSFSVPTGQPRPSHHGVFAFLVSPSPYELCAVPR
Nuclear receptor subfamily 1 group I member 2 (Rattus norvegicus), sequence (Q9R1A7 whole entry, looked up): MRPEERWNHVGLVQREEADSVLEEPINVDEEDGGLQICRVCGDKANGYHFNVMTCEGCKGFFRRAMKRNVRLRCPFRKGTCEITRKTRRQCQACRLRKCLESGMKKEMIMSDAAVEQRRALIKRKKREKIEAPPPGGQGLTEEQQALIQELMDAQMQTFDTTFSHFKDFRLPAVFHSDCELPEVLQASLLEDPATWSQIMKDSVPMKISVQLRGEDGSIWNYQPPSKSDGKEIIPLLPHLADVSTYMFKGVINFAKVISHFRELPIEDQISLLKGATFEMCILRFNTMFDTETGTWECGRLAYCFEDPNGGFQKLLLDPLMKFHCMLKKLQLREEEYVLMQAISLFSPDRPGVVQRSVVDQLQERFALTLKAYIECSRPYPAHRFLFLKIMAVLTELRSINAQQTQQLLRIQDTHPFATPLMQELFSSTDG
Cytochrome P450 2C19 (Homo sapiens), sequence (P33261 whole entry, looked up): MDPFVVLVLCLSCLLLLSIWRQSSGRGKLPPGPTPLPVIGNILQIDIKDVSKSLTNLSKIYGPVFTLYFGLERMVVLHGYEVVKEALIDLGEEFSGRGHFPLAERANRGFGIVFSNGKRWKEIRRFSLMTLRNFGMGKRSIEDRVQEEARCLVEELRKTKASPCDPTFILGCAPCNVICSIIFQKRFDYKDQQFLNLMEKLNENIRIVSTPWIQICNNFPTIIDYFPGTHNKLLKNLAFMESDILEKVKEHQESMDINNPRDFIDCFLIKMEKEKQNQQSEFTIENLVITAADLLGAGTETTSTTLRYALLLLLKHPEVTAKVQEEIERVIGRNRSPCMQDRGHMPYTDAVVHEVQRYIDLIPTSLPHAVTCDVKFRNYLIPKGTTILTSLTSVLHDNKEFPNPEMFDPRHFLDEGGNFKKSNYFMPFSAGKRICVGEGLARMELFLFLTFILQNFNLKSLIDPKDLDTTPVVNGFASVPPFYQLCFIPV
Cytochrome P450 1A2 (Homo sapiens), sequence (P05177 whole entry, looked up): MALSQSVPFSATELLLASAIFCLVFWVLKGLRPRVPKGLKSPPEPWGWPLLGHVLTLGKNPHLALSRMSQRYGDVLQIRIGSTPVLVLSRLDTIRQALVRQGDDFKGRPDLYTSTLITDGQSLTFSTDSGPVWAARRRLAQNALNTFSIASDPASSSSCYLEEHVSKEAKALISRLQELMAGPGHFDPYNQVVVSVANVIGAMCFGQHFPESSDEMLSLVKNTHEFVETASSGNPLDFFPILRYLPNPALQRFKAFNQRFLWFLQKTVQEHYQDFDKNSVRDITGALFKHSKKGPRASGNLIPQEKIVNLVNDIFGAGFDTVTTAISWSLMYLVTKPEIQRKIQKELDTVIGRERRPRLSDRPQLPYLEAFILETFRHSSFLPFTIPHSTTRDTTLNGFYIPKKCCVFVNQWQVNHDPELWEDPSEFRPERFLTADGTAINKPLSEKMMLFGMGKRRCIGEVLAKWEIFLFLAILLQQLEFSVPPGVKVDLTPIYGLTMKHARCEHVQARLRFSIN
Nuclear receptor subfamily 1 group I member 2 (Homo sapiens), sequence (O75469 whole entry, looked up): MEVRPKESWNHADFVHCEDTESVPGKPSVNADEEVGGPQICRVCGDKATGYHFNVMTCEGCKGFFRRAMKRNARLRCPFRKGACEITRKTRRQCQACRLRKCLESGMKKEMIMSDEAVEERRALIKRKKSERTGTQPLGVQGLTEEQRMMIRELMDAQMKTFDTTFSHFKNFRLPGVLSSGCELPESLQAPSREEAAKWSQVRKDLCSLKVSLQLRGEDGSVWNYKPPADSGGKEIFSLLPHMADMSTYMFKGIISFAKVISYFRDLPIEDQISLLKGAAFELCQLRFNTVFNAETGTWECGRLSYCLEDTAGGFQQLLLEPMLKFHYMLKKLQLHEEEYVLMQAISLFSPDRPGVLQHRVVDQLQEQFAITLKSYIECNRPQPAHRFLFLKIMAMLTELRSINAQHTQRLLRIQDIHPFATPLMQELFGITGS
Cytochrome P450 2C9 (Homo sapiens), sequence (P11712 whole entry, looked up): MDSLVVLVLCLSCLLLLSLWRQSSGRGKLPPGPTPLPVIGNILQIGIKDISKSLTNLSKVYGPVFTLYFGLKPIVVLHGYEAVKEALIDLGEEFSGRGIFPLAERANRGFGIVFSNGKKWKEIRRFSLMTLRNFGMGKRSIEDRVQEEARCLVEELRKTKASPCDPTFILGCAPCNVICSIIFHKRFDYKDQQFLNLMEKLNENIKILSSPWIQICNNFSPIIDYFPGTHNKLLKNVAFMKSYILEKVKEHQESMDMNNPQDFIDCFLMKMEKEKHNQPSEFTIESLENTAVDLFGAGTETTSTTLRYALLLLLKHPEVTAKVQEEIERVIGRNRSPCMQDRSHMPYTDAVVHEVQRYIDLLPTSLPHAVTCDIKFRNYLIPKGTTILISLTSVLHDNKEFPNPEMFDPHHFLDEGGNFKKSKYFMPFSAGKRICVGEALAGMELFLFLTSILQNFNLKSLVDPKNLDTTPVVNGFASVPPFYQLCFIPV

Consider `CC(O)(c1ccc(Cl)cc1)c1ccc(Cl)cc1`, for which the Potency entry in experiment [1] and in experiment [2] was “inactive” throughout. Moreover, the Potency in [3] is 27.3 µM (active); in [4] it was 0.113 µM (active); in [5] it was 7.96 µM (active); in experiment [6], 31.7 µM (active).

As to `C1=CCCC1`, the Potency result in experiment [1], in experiment [2], in [3], in [4], in [5] and in [6] was “inactive” each time.

In the case of `ClC(c1ccccc1)(c1ccccc1)c1ccccc1`, the Potency result in experiment [1], in [2] and in experiment [6] was “inactive” each time. The Potency in [3] is 9.69 µM (active); in experiment [4], 0.224 µM (active); in experiment [5] it was 1.59 µM (active).

For `O=[N+]([O-])c1ccc(O)c2ncccc12`, the Potency in experiment [1] was 5.96 µM (active); in [3], 29.8 µM (active); in experiment [5], 38.9 µM (active). Further, in experiment [7], the max activation is -6.55%. Also, the Potency entry in experiment [8], in experiment [9], in experiment [4] and in [6] was “inactive” throughout.

As for `CC/C(=C(/c1ccc(O)cc1)c1ccc(OCCN(C)C)cc1)c1ccccc1`, the Potency was 28.5 µM (active) in experiment [2], 18.6 µM (active) in [9], 37.2 µM (active) in experiment [4] and 37.2 µM (active) in [5].

In the case of `O=S(=O)(c1ccc(OCc2ccccc2)cc1)c1ccccc1O`, the Potency entry in experiment [1] is “inactive”. Further, the values for the Potency in experiment [3], in experiment [4] and in experiment [5] were 61.1 µM (active), 6.33 µM (active) and 39.9 µM (active), respectively.

As for `CC1=C(/C=C/C(C)=C/C=C/C(C)=C\C(=O)O)C(C)(C)CCC1`, the Potency entry in experiment [2] was “inactive”. The Potency was 34.5 µM (active) in [3], 40 µM (active) in experiment [4], 40 µM (active) in experiment [5] and 40 µM (active) in experiment [6].

For `c1ccc(-c2ccccc2-c2ccccc2)cc1`, the Potency result in experiment [2] and in experiment [9] was “inactive” each time. The Potency in [3] is 61.1 µM (active); in experiment [4] it was 20 µM (active); in [5] it was 22.4 µM (active); in experiment [6], 3.17 µM (active).

Consider `O=C(O)c1ccccn1`, for which, in [7], the max activation is -2.98%.

As for `CC12CCC(C1)C(C)(C)C2=O` (stereo not given), the max activation in experiment [7] was -2.76%. Further, the Potency entry in [8] and in experiment [10] was “inactive” each time.

As for `CCN(CC)C(=S)S`, in experiment [7], the max activation is -4.17%.

Turning to `c1ccc2cc3c4ccccc4c4ccccc4c3cc2c1`, the Potency entry in experiment [1], in [9] and in experiment [5] was “inactive” each time. Also, the Potency in experiment [3] was 4.88 µM (active); in [6] it was 0.225 µM (active).

With `N#Cc1nc(Cl)c(Cl)c(Cl)c1Cl`, the Potency in [2] is 43.3 µM (active); in experiment [3], 9.69 µM (active); in [5] it was 79.6 µM (active); in experiment [6] it was 5.03 µM (active). Further, the Potency entry in experiment [9] is “inactive”.

For `CCN1\C(=C/C=C/C=C/c2sc3ccccc3[n+]2CC)Sc2ccccc21`, in experiment [7], the max activation was -28.2%. In addition, in experiment [8], the Potency entry was “inactive”.

For `O=C(O)c1ccccc1O`, the max activation in experiment [7] was -4.21%.

With `CC(=O)[C@]1(O)Cc2c(O)c3c(c(O)c2[C@@H](O[C@H]2C[C@H](N)[C@H](O)[C@H](C)O2)C1)C(=O)c1ccccc1C3=O`, the Potency in experiment [2] is 11.9 µM (active). In addition, the Potency entry in [3], in [8] and in [10] was “inactive” in each case.

Consider `Cc1c(Cl)c(=O)oc2cc(O)ccc12`, for which the Potency result in experiment [1], in [9] and in experiment [5] was “inactive” each time. For the same compound, in experiment [6], the Potency is 17.8 µM (active).

In the case of `COc1cc(NS(C)(=O)=O)ccc1Nc1c2ccccc2nc2ccccc12`, the max activation in experiment [7] was -19%. In [8], the Potency entry is “inactive”.

With `CCCCCCCCCCCCCCCC[n+]1ccccc1`, in [7], the max activation was -15.5%.

Turning to `CNCCC=C1c2ccccc2CCc2ccccc21`, in experiment [7], the max activation is -3.34%. Further, the Potency in experiment [8] was 7.08 µM (active).

Take `CN1CCN(CCCN2c3ccccc3Sc3ccc(C(F)(F)F)cc32)CC1`: the max activation in experiment [7] is -11.2%.

Take `CN1CCN(c2ccccc2/C=C2\SCCN(c3ccc(Cl)c(Cl)c3)C2=O)CC1`: the Potency in experiment [2] is 61.1 µM (active); in experiment [9] it was 7.1 µM (active); in experiment [4] it was 5.03 µM (active); in experiment [5], 10 µM (active).

For the compound `CN1CCN(CCCN2c3ccccc3Sc3ccc(Cl)cc32)CC1`, the Potency entry in [1] and in [5] was “inactive” throughout. The Potency in [9] is 0.275 µM (active); in experiment [6], 2.57 µM (active).

Consider `O=C(NCc1ncc(C(F)(F)F)cc1Cl)c1c(Cl)cccc1Cl`, for which the Potency entry in experiment [2] and in experiment [5] was “inactive” throughout. For the same compound, the Potency in experiment [3] was 1.22 µM (active); in [9], 2.83 µM (active); in [4] it was 20 µM (active); in [6] it was 31.7 µM (active).

Take `O=S(=O)(O)O`: the max activation in [7] is 0.359%.

Regarding `CC(C)(c1ccc(Oc2ccc(N)cc2)cc1)c1ccc(Oc2ccc(N)cc2)cc1`, the Potency result in [1], in experiment [9] and in experiment [6] was “inactive” throughout. In addition, the Potency in experiment [3] was 61.1 µM (active); in [4], 7.96 µM (active); in experiment [5], 2.52 µM (active).

On to `Nc1cccnc1N`, for which the Potency result in experiment [1] and in experiment [5] was “inactive” throughout.

As for `Clc1nc(C(Cl)(Cl)Cl)c(Cl)c(Cl)c1Cl`, the Potency in [1] was 30.6 µM (active); in [9], 31.7 µM (active); in [4], 31.7 µM (active); in [5], 35.6 µM (active); in experiment [6] it was 2.52 µM (active). Moreover, the Potency entry in experiment [3] was “inactive”.

Regarding `CCCCCCCCOC(=O)c1cc(O)c(O)c(O)c1`, the Potency is 1.54 µM (active) in experiment [1]; 11.2 µM (active) in experiment [9]; 5.64 µM (active) in [4]; 2.24 µM (active) in experiment [5]; 71 µM (active) in [6].

As to `c1ccc(C[P+](c2ccccc2)(c2ccccc2)c2ccccc2)cc1`, the Potency entry in experiment [1], in experiment [5] and in experiment [6] was “inactive” in each case. Besides, the Potency in [9] is 0.252 µM (active).

For the compound `CCCCCCCC/C=C\CCCCCCCC(=O)N(CCO)CCO`, the Potency result in experiment [1] is “inactive”. Besides, the Potency in [3] was 60.9 µM (active); in experiment [4] it was 19.9 µM (active); in experiment [5], 14.1 µM (active).

Regarding `CCCCCCCCCCCCCCCCCC(=O)O`, the max activation in experiment [7] is -4.34%.

For `Cc1ncc(C[n+]2csc(CCO)c2C)c(N)n1`, in experiment [7], the max activation was -0.76%.

With `NCc1cccc(C2CCN(C(=O)c3ccc(C#Cc4ccccc4F)o3)CC2)c1`, the Potency entry in experiment [3] was “inactive”. Further, the Potency is 20 µM (active) in experiment [9], 2 µM (active) in [4], 0.071 µM (active) in experiment [5] and 71 µM (active) in experiment [6].

For the compound `c1ccc2c(c1)-c1ccc3ccc4cccc5cc-2c1c3c45`, the Potency result in [1], in [3], in experiment [9] and in [4] was “inactive” in each case. The Potency in [6] is 0.219 µM (active).

As for `CC(Cc1ccc(O)c(O)c1)C(C)Cc1ccc(O)c(O)c1` (stereo not given), the Potency result in experiment [1], in experiment [9] and in experiment [6] was “inactive” throughout. In addition, the Potency is 21.7 µM (active) in [3], 35.6 µM (active) in experiment [4] and 12.6 µM (active) in experiment [5].

Turning to `CC(C)(C)c1ccc2c(S(=O)(=O)O)c(C(C)(C)C)ccc2c1`, the max activation in [7] is -3.68%.

Turning to `O.O.O.O.O.O.O.O=S(=O)([O-])[O-].[Co+2]`, the max activation in [7] is -2.66%.

On to `CCCCCCCCCCCCOS(=O)(=O)O`, for which the max activation in [7] is -3.52%.
